According to ChEMBL document CHEMBL3988442, “University of Dundee, Small-Polar-MMV Screening Library” (2021):

target: AMP-activated protein kinase, AMPK (Homo sapiens) (UniProt P54646+O43741+P54619+Q9UGJ0+Q9Y478+Q13131+Q9UGI9); experiment: AMP-dependent Kinase enzyme assay. An in vitro enzyme assay that detects ADP turnover that is directly proportional to AMPK activity. This uses naive AMPK that is activated during the assay with MK-8722; assay type: functional; set-up: scale not given: direction of the effect not stated beside the values; conditions: 30 µM

| Compound | Percent Effect [%] |
| --- | --- |
| COc1ccccc1CN(Cc1nc(CC(C)C)no1)C1CC1 | 14.9 |
| CC(O)C(=O)N1CCC(c2[nH]ncc2-c2ccccc2)CC1 (stereo not given) | -11.2 |
| Cc1cc(CN(C)C(=O)CC(C)C)no1 | 0.491 |
| Cc1cc(C(=O)NC(C)Cc2ccccc2Cl)n(C)n1 (stereo not given) | 7.6 |
| CCC1(CC)CC(=O)N(CC(O)c2cccc(Br)c2)C1=O (stereo not given) | 17.2 |
| Cc1c(Br)cccc1C(=O)Nc1cc(C(N)=O)n(C)c1 | 3.87 |
| COc1ccccc1Oc1ncccc1CNC(=O)C1COC(=O)N1 (stereo not given) | -13.1 |
| CS(=O)(=O)N1CCCCC1c1ccc(Nc2cnccn2)nc1 (stereo not given) | 4.25 |
| CCOC(=O)N1CCN(C(=O)Cn2ccc3ncccc3c2=O)CC1 | -0.626 |
| Cn1ccc(C(=O)N2CCC(Cc3ccc4ncccc4c3)CC2)n1 | 15.1 |
| CC(C)c1nnc(NC(=O)Cc2csc(-c3nnc[nH]3)n2)s1 | 6.49 |
| Cc1nccn1-c1nccnc1C1CCCN(C2CCCC2)C1 (stereo not given) | 12.6 |
| CSCCC(NC(N)=O)C(=O)NCc1cnn(-c2ccccc2)c1 (stereo not given) | -5.05 |
| COC[C@@H]1CCCN1C(=O)CCc1c(C)nn(C)c1C | -3.67 |
| CCC[C@@H]1CN(Cc2cnc(-c3cccs3)nc2)C[C@H]1C(=O)O | -8.24 |
| CC(C(=O)NCC(C)(C)c1ccc2c(c1)OCCO2)n1cncn1 (stereo not given) | 11.3 |
| CCn1c(C2CCCN2Cc2noc(C(C)(C)C)n2)nc2ccccc21 (stereo not given) | 13.4 |
| COc1cc(C(=O)O)ccc1OCC(=O)NCCc1ccccc1 | 2.55 |
| CCc1ncc2c(n1)CN(c1cc(NCCO)nc(N)n1)C2 | -219 |
| COc1ccccc1C(C)(C)NC(=O)c1cc(NC(C)=O)ccc1F | -6.77 |
